Screening results from PubChem BioAssay.
The list is not random: actives were taken first. Their share in the collection is about 6%.
Bst PK mod: Pyruvate Kinase; 1.2% of 51,000 active; AID 361, 2006; purified pyruvate kinase, luminescence ATP production; ribose 5-phosphate activator present at AC10; Potency, µM; in the data active = potency below about 11 µM; inconclusive = mostly about 12 µM to 25 µM;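 the screen sought inhibitors and activators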;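 also: scaled between full activation by ribose 5 phosphate and full inhibition by luteolin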
ERK AVP inh: qHTS Assay for Inhibitors of the ERK Signaling Pathway using a Homogeneous Screening Assay; AID 995, 2007; HEK293-V1b, vasopressin-stimulated pERK AlphaScreen; 0.99% of 72,000 active; Potency, µM (series often up to 57.5 µM), for inactives: at the highest dose activity, negative = inhibition, hits mostly inhibitors; also: nearly all actives have a fitted effect of over 55% in size
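HEK293 cells stably expressing V1b receptor, preincubated 30 min at 37 °C with compound, then stimulated 5 min with 25 nM vasopressin. Phospho-ERK by AlphaScreen SureFire after 5 h RT; normalized to DMSO and vasopressin; AC50 by Hill fit.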
DNA Pol III inh: qHTS Assay for Inhibitors of DNA Polymerase III Holoenzyme System; reconstituted DNA polymerase III holoenzyme replication, biochemical; Potency, µM (titrated, usually from 57.1 µM), for inactives: at the highest dose activity change, negative = inhibition; 0.25% of 71,000 active; AID 603, 2007
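Reconstituted *E. coli* holoenzyme (0.35 nM Pol III, 1 nM beta, 154 nM SSB, 2 nM primase) was preincubated with compound for 15 min at RT. Synthesis on 1.4 nM ssM13Gori ran 35 min, then was stopped with PicoGreen/EDTA and read as dsDNA fluorescence.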
Luciferase inh: qHTS Assay for Inhibitors of Firefly Luciferase; Luciferin 4-monooxygenase (Photinus pyralis), P08659; purified firefly luciferase, luminescence, 8 min; Potency, µM (highest dose often 57.1 µM), without a hit: at the highest dose activity change, negative = inhibition, most hits filed as inhibitors; 2.2% of 72,000 active; also: nearly all actives have a fitted effect of over 40% in size
Target sequence (P08659 whole entry, looked up): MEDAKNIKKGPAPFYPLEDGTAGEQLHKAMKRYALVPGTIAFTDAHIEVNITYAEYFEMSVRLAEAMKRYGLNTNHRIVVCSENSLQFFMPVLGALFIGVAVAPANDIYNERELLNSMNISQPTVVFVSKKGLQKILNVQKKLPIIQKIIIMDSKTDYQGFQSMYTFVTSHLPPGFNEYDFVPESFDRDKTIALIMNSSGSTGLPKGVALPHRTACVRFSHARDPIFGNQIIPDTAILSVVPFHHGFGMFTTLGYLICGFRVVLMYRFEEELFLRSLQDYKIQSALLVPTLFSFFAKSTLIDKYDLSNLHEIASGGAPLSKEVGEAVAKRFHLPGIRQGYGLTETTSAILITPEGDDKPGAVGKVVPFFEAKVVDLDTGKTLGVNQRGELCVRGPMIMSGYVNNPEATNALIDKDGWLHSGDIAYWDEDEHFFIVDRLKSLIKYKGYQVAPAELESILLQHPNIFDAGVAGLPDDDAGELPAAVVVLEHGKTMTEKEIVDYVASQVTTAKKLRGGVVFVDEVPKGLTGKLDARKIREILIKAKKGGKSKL
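Firefly luciferase (PKLight detection mix) with 10 uM ATP in pH 7.2 imidazole buffer (KCl, MgCl2, Tween 20, BSA). Compounds tested across a concentration series (qHTS). Luminescence read after 8 min at ambient temperature.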
Tau fil binding: qHTS Assay for Tau Filament Binding; Microtubule-associated protein tau (Homo sapiens), P10636; recombinant tau filaments, thioflavin S fluorescence, 15 h; filaments grown with octadecylsulfate alongside compound; Potency, µM (doses to about 57.1 µM), for the others: top-dose activity change, negative = inhibition; 2% of 71,000 active; AID 596, 2007;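 also: actives lower thioflavin S fluorescence by blocking filaments or displacing dye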
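Thioflavine S fluorescence (ex 450, em 510 nm) reports filaments formed from 1 uM human tau plus 30 uM ODS over 15 h at 37 C (10 mM HEPES pH 7.4, 100 mM NaCl, 5 mM DTT); compounds displacing dye or blocking filaments lower signal.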
15-hLO inh: qHTS Assay for Inhibitors of 15-hLO (15-human lipoxygenase); 1.4% of 74,000 active; purified 15hLO-1, xylenol orange hydroperoxide absorbance; Potency, µM (highest dose often 57.1 µM), without a hit: at the top dose activity change, negative = inhibition, most hits filed as inhibitors; Polyunsaturated fatty acid lipoxygenase ALOX15 (Homo sapiens), P16050; also: nearly all actives have a fitted effect of over 55% in size
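Purified human 15hLO-1 (40 nM final) in 25 mM Hepes pH 7.5, 0.01% Triton X-100 was preincubated with compound 15 min at room temperature, then reacted 6 min with 50 uM arachidonic acid; hydroperoxide detected by Fe-XO, 573/405 nm absorbance ratio.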
Starred values were filed as active, the others as inactive; i = inactive; ? = inconclusive; · = not tested or not shown; [ ] = dose if it differs, or a comment. Unless noted, calls follow the shape of the dose curve; as a rule, active = well fitted curve in the direction sought with a large enough effect; inconclusive = small, poorly fitted or top-dose-only effect, or another doubt; inactive = no such curve, though single readings can be large; an effect the other way counts as inactive or inconclusive. Unless noted, % is scaled to controls: 0 for no effect and ±100 for the full control effect; potency is read from the fitted curve at half-maximal effect.

SMILES	Bst PK mod	ERK AVP inh	DNA Pol III inh	Luciferase inh	Tau fil binding	15-hLO inh
CN(C)c1ccc(-c2cncnc2Nc2ccc(F)cc2)cc1	·	?	2.6%	-3.3%[2.29 µM]	-9.5%	2.51µM*
Cc1ccc(N2CCN(S(=O)(=O)c3ccc(F)c(C)c3)CC2)c(C)c1	10.7*	32.6%	-1.0%	-1.6%	-10.4%	-15.0%
c1ccc(CCN2CCN(c3ncnc4c3cnn4-c3ccccc3)CC2)cc1	>57	15.8µM*	3.7%	-0.2%	62.2%	-20.7%
COc1ccccc1Nc1nc2ccccc2n1C	·	·	-2.8%	15.8µM*	5.1%	-5.8%
CC(C)(C)NC(=O)c1ccccc1-c1nc(-c2ccccc2Cl)no1	·	25.0%	9.1%	20µM*	4.8%	5.6%
COc1ccccc1NS(=O)(=O)c1cc(C(=O)O)ccc1F	·	·	·	·	·	-2.0%
COc1ccccc1N1CCN(C[C@@H](O)COc2cccc3ccccc23)CC1	·	?	-2.6%	2.8%	?	?
O=C1C=C[C@@H](O)[C@H]2[C@@H]3C(=O)N(C[C@@H]4CCCO4)C(=O)[C@@H]3CC[C@H]12	·	32.5%[11.5 µM]	·	1.1%[11.4 µM]	·	7.8%[11.4 µM]
Cc1nc2cc(NC(=O)Nc3ccc(N4CCOCC4)cc3)ccc2n1C	>57	-16.7%	-4.8%	0.1%	25.1µM*	3.2%
CC(=NC1CCCCC1)C1=C(O)c2ccccc2C1=O	·	?	-2.5%	7.94µM*	15.8µM*	0.4%
C[C@@H]1/C=C\CC(=O)OC[C@H](C)C(=O)N[C@@H](C)C(=O)OC1	·	7.3%[11.5 µM]	·	-0.1%[11.4 µM]	·	7.5%[11.4 µM]
Cc1ccc(Cl)cc1N1CCN(C(=O)CN2C(=O)c3cccc4cccc2c34)CC1	5.3*	25.8%	1.1%	2.4%	60.7%	-25.8%
O=C(NCCN1CCOCC1)c1ccc(-n2c(=O)c(=O)[nH]c3ccccc32)cc1	·	·	·	·	·	-7.0%
Cc1noc(C)c1C(=O)N1CCC[C@@]2(CCN(c3ccccn3)C2)C1	·	9.7%	-9.3%	1.0%[11.4 µM]	-0.6%	2.6%
O=C(O)[C@H]([C@H]1NCCS1)N1Cc2ccccc2C1	·	2.6%[11.5 µM]	-11.0%[11.4 µM]	2.8%[11.4 µM]	-0.5%[11.4 µM]	1.4%[11.4 µM]
Nc1ccc(C2CCCc3nonc32)c2nonc12 (configuration not stated)	·	?	0.9%	0.2%	25.1µM*	7.94µM*
NS(=O)(=O)c1ccc(Nc2nc(-c3ccc(O)cc3)cs2)cc1	?	?	7.5%	-2.7%	17.4%	25.1µM*
COC(=O)[C@](C)(N)Cc1ccc(O)cc1	·	11.7%	0.2%	2.6%	2.3%	6.9%
COc1ccc(C2C3=C(CC(C)(C)CC3=O)Oc3ncn(Cc4ccco4)c(=N)c32)cc1 (configuration not stated)	>57	?	-12.4%	3.5%	15.8µM*	-7.3%
CC1C(=O)OC2C(O)C34C5CC(C(C)(C)C)C36C(OC(=O)C6O)OC4(C(=O)O5)C12O (configuration not stated)	·	-10.6%	-0.7%	4.0%	?	-2.1%[25.6 µM]
O=c1n(Cc2cc3c(cc2Cl)OCO3)c(=O)n2n1CC[C@H]1/C(=N\OCc3ccccc3)[C@H]3O[C@@H]3[C@@H](O)[C@@H]12	·	8.2%[11.5 µM]	·	0.7%[11.4 µM]	·	-2.3%[11.4 µM]
CCN(CC)c1ccc(C(=O)Nc2cccc(F)c2)cc1	·	?	-1.6%	10µM*	-4.7%	-24.3%
COc1ccccc1Cn1c(-c2ccco2)nc2nc3ccccc3nc21	>57	-18.0%	-6.4%	3.16µM*	15.8µM*	-2.0%
C=C(CO)[C@H]1Cc2c(ccc3c2O[C@H]2COc4cc(OC)c(OC)cc4[C@@H]2C3=O)O1	·	·	-4.7%	0.6%[11.4 µM]	?	·
CC(=O)C1=C(C)N=c2s/c(=C/c3ccc4c(c3)OCO4)c(=O)n2C1c1ccc(N(C)C)cc1 (configuration not stated)	>57	-12.4%	3.6%	-1.6%	3.98µM*	-7.9%
COc1ccc(OC2C(O)COC2/C=C/C#Cc2ccc(F)cc2F)cc1 (configuration not stated)	·	17.0%[11.5 µM]	·	·	·	-10.3%[11.4 µM]
NC(N)=NC(N)=Nc1c(F)c(F)c(F)c(F)c1F	·	-10.0%[11.5 µM]	-8.1%[11.4 µM]	3.2%[11.4 µM]	7.7%[11.4 µM]	1.4%[11.4 µM]
